# Source: PubChem BioAssay
# Records with an inconclusive call do not appear. Active and inactive are the calls of the source.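 How the source made its calls, unless noted: active means percent response above a set limit, the screen-wide mean plus 3 SD (cut at about 130% in these data); inactive means the rest.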
# How the values were obtained:
# [1] = yeast TOR pathway RPL19A-GFP modulators, primary screen, cell-based, S. cerevisiae, multiplex flow cytometry (AID 1862; in the data active means percent of DMSO control GFP below about 86%;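 further: lower values mimic rapamycin by blocking the RPL19A rise seen in DMSO cells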); conditions: S. cerevisiae RPL19A-GFP strain, flow cytometry fluorescence, 3 h; at 10 µM; stronger effect = lower value
# [2] = modulators of MEP2-GFP levels in yeast, primary screen, S. cerevisiae, multiplex flow cytometry (AID 1867;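 active means GFP response, as percent of the DMSO control, above the screen-wide mean plus 3 SD, about 139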;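 further: median GFP channel fluorescence of barcode-gated MEP2-GFP cells measured by flow cytometry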); conditions: S. cerevisiae MEP2-GFP strain, 3 h, at 10 µM, stronger effect = higher value, 100% means same as DMSO wells
# [3] = modulators of CIT2-GFP expression in yeast, primary screen, S. cerevisiae, GFP fusion, multiplex flow cytometry (AID 1870); conditions: 3 h, at 10 µM, stronger effect = higher value;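 further: barcoded CIT2-GFP strain pooled with four other GFP strains with rapamycin as positive control; median GFP fluorescence per well over plate mean of DMSO wells so 100% = DMSO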
# [4] = modulators of LAP4-GFP expression in yeast, primary screen, S. cerevisiae, multiplex flow cytometry (AID 1873;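 active means GFP signal, as percent of the solvent control, above the screen mean plus 3 SD, about 149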); conditions: 3 h, at 10 µM, stronger effect = higher value
# [5] = modulators of AGP1-GFP expression in yeast TOR pathway, primary screen, cell-based, multiplex flow cytometry, S. cerevisiae (AID 1887;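 active means GFP signal above the screen-wide mean plus 3 SD, that is over about 124.5% of the solvent control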;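 further: AGP1-GFP fusion strain of S. cerevisiae within a five-strain barcoded multiplex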); conditions: 3 h, at 10 µM, stronger effect = higher value
# [6] = inhibitors of CD8+ T cell-vesicle binding, pilot screen, LFA-1/ICAM-1 modulator project, MLPCN validation set, flow cytometry (AID 2523;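 active means response below a set limit, under 55% cells CD8-positive and vesicle-bound, and CD8 cells' 90th-percentile brightness under 279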;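 on vesicle binding response: mean PE anti-B7-1 fluorescence of CD8+ cells relative to row control; 100% = QL9-loaded vesicles with DMSO vehicle in the same plate row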); conditions: 2C mouse CD8+ T cells, at 7 µM, stronger effect = lower value; double positive events: measured here: CD8+/vesicle+ event percentage
# [7] = target: Integrin beta-1 (Homo sapiens) + Integrin alpha-4 (Homo sapiens) (UniProt P13612+P05556); assay: inhibition of HUTS-21 binding to VLA-4, pilot screen, VLA-4 allosteric modulator project, U937 cells, HUTS-21 mAb, flow cytometry, validation set (AID 2674;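 active means inhibition above 50%, about 3 SD of the validation set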;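 further: antibody binding induced by the VLA-4 ligand LDV present at three times its Kd; 0% = LDV ligand with antibody and no compound and 100% = antibody without LDV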); conditions: HUTS-21 LIBS mAb binding, at 6.7 µM, stronger effect = higher value, binding induced by LDV ligand
# [8] = superoxide lowering in aged yeast cells, pilot screen, validation compound set (AID 2706;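 active means superoxide response below 65% of plate, a cut near 3 SD across the whole screen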;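 further: yeast exposed to compound for one week at 30 degrees C before staining; 100% = mean of all compound wells on the same plate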); conditions: S. cerevisiae aging, superoxide DHE fluorescence; at 10 µM; stronger effect = lower value
# [9] = target: Beta-adrenergic receptor kinase 1 (Homo sapiens) (UniProt P25098); assay: GRK2 binders displacing RNA aptamer, biochemical, validation, human GRK2, bead flow cytometry (AID 488806;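 active means aptamer binding inhibition above 30%, about 3 SD of noise from non-fluorescent compounds; inactive means inhibition at or below 30%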); conditions: bead-bound GRK2, FAM-aptamer displacement, at 10 µM, stronger effect = higher value
# [10] = target: Beta-2 adrenergic receptor (Homo sapiens) (UniProt P07550); assay: beta2AR agonists driving receptor internalization, pilot screen, cell-based, FAP fluorogen, flow cytometry, validation set (AID 504459;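 active means percent response above 42, roughly 3 SD of non-fluorescent test compounds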;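 further: agonist-driven loss of surface beta2AR via internalization measured by FAP dye flow cytometry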); conditions: Am2.2-beta2AR cells, FAP surface receptor flow cytometry; at 10 µM; stronger effect = higher value
# [11] = target: AP-2 complex subunit beta (Homo sapiens) (UniProt P63010); assay: inhibitors of arrestin peptide binding to AP2, pilot screen, biochemical, validation set, GST-AP2 beads, flow cytometry (AID 504541;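 active means inhibition above 54%, about 3 SD of non-fluorescent compounds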;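 further: AP2 carries R879A mutation and is captured from E. coli lysate; bead-bound FITC arrestin peptide fluorescence measuring arrestin peptide binding to AP2; 0% = DMSO wells and 100% = excess unlabeled arrestin peptide control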); conditions: FITC arrestin peptide, at 10 µM, stronger effect = higher value, AP2 beta2 appendage fragment, R879A mutant
# [12] = yeast V-ATPase proton transport modulators, S. cerevisiae, pHLuorin, HTS validation (AID 504600; in the data active means response above about 15%;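 further: plate controls were DMSO for no effect and reference compound for full effect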); conditions: S. cerevisiae pHLuorin cytosolic pH, at 10 µM, stronger effect = higher value
# [13] = test system: anti-desmoglein-3 scFv antibody binding to human DSG3; assay: inhibitors of anti-DSG3 scFv binding to DSG3, pilot screen, biochemical, validation compound set, bead-based, flow cytometry (AID 588368;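 active means binding below the plate cutoff, the plate median minus 3 SD, with a reading above zero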;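 further: signal is the median channel fluorescence of bead-bound GFP antibody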); conditions: Protein G beads, DSG3-Fc, scFv-GFP binding, at 10 µM, stronger effect = lower value
# [14] = inhibitors of fungal efflux pumps CDR1, CDR2, MDR1, pilot screen, validation compound set, multiplex, phenotypic (AID 588506;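 active means efflux inhibition above 0.42, the validation set average plus 4 SD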;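 further: Nile Red retained in cells so higher fluorescence means more efflux inhibition; 0 = negative control wells and 1 = enniatin B 25 µM full block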); conditions: S. cerevisiae pump-expressing triplex, Nile Red efflux flow cytometry; at 10 µM; stronger effect = higher value; the pumps come from Candida albicans
# [15] = target: ATP-binding cassette sub-family B member 6 (Homo sapiens) (UniProt Q9NP58); assay: ABCB6 transporter inhibitors, pilot screen, K562-ABCB6 cells, flow cytometry, validation set (AID 588550;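 active means inhibition above the screen-wide mean plus 3 SD, about 51%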;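 further: 0% = DMSO wells and 100% = benzethonium chloride 70 µM positive control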); conditions: K562-ABCB6 porphyrin accumulation, 1 h, at 10 µM, stronger effect = higher value
# [16] = promoters of myeloid differentiation in arrested cells, primary screen, cell-based, GFP/MAC1 double positive, flow cytometry, validation set (AID 588685;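 active means differentiation response of at least 50%, scaled between solvent and reference control, from cells with both markers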;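 further: compound exposure lasts four days before antibody staining and flow analysis; 0% = DMSO wells and 100% = 5 µM fulvestrant positive control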); conditions: ER-HoxA9 marrow cells, stronger effect = higher value, normalized: vehicle 0, fulvestrant 100
# Sequence of AP-2 complex subunit beta (Homo sapiens) (P63010 whole entry, looked up, the tested form may be a part, one chain of several): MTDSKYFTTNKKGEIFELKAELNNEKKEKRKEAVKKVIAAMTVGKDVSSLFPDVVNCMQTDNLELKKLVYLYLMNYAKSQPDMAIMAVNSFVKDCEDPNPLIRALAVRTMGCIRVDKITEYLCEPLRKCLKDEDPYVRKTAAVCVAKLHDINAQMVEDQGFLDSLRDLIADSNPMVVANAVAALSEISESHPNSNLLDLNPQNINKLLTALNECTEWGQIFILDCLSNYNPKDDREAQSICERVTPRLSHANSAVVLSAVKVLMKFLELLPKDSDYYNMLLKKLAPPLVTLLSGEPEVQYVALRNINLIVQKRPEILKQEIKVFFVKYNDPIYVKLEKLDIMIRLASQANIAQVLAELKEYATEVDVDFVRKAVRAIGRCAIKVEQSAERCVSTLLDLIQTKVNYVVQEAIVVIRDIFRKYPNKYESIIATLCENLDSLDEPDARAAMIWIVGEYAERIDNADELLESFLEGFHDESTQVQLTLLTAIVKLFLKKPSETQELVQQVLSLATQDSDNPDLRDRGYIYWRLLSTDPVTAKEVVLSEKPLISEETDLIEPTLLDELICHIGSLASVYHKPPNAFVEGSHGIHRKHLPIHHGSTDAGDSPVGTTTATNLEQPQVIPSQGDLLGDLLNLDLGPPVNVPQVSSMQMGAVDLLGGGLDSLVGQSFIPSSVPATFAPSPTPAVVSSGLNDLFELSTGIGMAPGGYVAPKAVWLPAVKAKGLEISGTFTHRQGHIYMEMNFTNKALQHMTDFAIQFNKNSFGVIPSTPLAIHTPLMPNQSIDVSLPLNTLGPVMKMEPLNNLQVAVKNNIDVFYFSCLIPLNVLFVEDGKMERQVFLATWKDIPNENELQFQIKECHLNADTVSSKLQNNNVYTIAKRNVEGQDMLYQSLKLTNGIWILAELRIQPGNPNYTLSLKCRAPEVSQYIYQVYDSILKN
# Sequence of Beta-2 adrenergic receptor (Homo sapiens) (P07550 whole entry, looked up): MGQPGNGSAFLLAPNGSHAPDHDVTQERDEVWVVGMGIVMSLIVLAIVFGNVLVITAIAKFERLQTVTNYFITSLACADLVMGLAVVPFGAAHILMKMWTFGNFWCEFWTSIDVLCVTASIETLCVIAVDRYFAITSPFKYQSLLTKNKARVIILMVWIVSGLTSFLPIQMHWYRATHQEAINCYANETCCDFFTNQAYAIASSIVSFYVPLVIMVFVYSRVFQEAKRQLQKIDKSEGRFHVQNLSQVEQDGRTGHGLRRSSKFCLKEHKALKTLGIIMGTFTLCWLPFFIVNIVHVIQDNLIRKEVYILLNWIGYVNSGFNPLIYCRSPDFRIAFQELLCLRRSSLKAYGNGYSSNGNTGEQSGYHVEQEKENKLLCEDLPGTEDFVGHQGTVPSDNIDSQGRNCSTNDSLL
# Sequence of Beta-adrenergic receptor kinase 1 (Homo sapiens) (P25098 whole entry, looked up): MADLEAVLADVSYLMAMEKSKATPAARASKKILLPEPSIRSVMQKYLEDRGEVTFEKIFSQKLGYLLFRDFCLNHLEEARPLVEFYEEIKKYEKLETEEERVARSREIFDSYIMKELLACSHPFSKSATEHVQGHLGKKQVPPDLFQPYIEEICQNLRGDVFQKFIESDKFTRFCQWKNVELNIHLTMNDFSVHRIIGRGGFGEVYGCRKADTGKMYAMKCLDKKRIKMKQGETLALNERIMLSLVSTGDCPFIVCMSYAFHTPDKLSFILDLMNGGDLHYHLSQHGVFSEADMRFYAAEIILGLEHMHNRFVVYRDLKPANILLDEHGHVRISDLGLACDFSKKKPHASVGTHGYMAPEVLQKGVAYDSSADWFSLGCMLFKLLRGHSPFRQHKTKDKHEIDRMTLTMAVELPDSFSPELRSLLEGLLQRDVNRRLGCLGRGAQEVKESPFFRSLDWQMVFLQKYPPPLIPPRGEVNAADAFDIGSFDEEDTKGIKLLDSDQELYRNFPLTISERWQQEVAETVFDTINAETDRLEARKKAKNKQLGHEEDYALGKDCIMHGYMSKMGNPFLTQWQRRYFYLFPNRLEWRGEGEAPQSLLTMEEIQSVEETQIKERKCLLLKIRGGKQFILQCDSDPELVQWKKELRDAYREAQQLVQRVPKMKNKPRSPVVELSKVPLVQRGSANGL
# Sequence of ATP-binding cassette sub-family B member 6 (Homo sapiens) (Q9NP58 whole entry, looked up): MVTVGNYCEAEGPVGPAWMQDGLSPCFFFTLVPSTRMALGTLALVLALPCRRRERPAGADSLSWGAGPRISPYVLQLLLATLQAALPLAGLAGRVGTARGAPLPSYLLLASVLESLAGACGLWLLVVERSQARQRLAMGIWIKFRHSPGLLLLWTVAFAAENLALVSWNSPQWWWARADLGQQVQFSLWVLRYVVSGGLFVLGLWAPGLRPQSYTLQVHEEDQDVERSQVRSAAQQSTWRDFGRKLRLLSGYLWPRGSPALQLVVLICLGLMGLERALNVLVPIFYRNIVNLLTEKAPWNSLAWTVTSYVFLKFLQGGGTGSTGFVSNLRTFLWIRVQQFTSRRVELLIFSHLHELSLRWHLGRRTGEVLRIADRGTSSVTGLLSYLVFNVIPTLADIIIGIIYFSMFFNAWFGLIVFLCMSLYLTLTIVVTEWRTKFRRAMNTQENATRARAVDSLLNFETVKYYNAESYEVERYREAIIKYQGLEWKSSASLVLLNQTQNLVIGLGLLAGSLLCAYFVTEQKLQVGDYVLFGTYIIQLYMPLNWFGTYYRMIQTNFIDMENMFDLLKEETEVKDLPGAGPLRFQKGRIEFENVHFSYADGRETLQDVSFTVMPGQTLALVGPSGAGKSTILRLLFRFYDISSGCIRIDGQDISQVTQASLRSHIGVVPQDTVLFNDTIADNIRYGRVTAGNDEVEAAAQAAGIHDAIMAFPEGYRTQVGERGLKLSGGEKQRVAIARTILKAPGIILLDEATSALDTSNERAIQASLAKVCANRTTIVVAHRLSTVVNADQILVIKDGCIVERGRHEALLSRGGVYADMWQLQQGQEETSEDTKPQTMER
# Sequence of Integrin beta-1 (Homo sapiens) + Integrin alpha-4 (Homo sapiens) (P05556 whole entry, looked up): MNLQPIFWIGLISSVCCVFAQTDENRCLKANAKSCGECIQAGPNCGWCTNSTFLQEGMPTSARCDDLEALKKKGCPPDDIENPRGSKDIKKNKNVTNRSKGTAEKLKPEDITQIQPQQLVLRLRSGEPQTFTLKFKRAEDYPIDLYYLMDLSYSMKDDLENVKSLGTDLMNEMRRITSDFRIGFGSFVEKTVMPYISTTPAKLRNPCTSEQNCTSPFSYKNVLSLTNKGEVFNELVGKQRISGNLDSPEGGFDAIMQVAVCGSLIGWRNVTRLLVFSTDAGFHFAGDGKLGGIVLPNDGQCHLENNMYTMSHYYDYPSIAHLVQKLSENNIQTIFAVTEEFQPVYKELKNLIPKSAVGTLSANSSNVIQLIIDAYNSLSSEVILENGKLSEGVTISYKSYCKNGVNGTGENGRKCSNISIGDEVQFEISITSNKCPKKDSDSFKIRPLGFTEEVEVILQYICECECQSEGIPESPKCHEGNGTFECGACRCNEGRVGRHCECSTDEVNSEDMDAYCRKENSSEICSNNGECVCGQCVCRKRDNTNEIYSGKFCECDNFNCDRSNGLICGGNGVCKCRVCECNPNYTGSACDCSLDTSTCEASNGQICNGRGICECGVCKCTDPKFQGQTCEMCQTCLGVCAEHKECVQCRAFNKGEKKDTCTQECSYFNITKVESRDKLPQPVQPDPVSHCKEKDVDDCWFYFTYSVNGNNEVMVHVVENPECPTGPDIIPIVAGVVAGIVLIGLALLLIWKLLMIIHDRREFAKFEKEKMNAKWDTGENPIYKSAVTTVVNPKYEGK
# Sequence of Integrin beta-1 (Homo sapiens) + Integrin alpha-4 (Homo sapiens) (P13612 whole entry, looked up): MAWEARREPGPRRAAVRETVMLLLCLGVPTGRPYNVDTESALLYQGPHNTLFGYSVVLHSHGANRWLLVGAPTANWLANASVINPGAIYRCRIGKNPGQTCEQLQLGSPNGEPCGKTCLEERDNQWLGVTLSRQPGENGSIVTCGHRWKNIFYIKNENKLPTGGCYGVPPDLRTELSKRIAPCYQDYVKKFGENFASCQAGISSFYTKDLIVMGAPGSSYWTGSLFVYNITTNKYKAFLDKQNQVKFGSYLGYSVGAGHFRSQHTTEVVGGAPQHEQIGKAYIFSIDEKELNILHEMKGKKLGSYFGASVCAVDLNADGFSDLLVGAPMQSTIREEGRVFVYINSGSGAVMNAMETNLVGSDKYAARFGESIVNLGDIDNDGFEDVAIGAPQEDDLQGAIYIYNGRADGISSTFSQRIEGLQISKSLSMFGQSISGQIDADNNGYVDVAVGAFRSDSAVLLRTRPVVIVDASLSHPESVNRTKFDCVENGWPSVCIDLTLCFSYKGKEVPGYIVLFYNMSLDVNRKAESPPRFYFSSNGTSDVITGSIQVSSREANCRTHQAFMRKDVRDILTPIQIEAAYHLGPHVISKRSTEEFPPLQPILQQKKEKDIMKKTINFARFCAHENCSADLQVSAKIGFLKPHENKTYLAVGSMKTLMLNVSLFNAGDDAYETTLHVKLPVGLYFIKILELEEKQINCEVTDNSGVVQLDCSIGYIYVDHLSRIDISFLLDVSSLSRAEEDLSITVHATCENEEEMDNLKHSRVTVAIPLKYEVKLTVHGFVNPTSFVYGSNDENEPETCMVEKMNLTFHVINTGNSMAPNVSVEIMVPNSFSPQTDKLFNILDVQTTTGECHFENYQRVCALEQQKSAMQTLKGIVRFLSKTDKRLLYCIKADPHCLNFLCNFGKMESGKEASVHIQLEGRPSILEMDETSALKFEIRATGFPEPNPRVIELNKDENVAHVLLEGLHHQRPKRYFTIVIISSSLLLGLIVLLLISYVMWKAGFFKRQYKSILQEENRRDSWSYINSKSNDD
Structure (SMILES),percent of DMSO control GFP [1],GFP response vs DMSO [2],percent response of DMSO control [3],GFP response vs DMSO [4],"GFP response, % of DMSO [5]",double positive events [6] [%],vesicle binding response [6],inhibition [7],superoxide response (% of plate) [8],aptamer binding inhibition [9],response [10],inhibition [11],response [12],binding (% of control) [13],efflux inhibition (fraction of control) [14],inhibition [15],differentiation response [16]
O=C1CCCC(=O)C1=Cc1c[nH]c2ccccc12,97.9% (inactive),102% (inactive),95.1% (inactive),112% (inactive),106% (inactive),62,226% (inactive),9.95% (inactive),108% (inactive),3% (inactive),28.4% (inactive),7.17% (inactive),5.91% (inactive),98.5% (inactive),0 (inactive),-6% (inactive),5.85% (inactive)
O=C(CC(NC(=O)OCc1ccccc1)C(=O)O)OCc1ccccc1 (stereo not drawn),106% (inactive),99.3% (inactive),107% (inactive),98% (inactive),99.5% (inactive),63.2,160% (inactive),18.2% (inactive),94.6% (inactive),4% (inactive),-5.78% (inactive),-5.06% (inactive),-3.27% (inactive),97.1% (inactive),-0.07 (inactive),22% (inactive),-2.69% (inactive)
CC(C)COCC(CN(Cc1ccccc1)c1ccccc1)N1CCCC1 (stereo not drawn),93.5% (inactive),121% (inactive),104% (inactive),74.3% (inactive),91.9% (inactive),61.3,119% (inactive),1.61% (inactive),116% (inactive),-2% (inactive),8.3% (inactive),-11.8% (inactive),0.91% (inactive),113% (inactive),0.16 (inactive),8% (inactive),-0.82% (inactive)
COc1ccc(C(C)N2CC34C=CC(O3)C(C(=O)OCC(C)C)C4C2=O)cc1 (stereo not drawn),103% (inactive),107% (inactive),96.6% (inactive),92% (inactive),107% (inactive),63.5,5650% (inactive),-10.8% (inactive),98.6% (inactive),1% (inactive),-2.15% (inactive),-17.5% (inactive),3.8% (inactive),96.9% (inactive),0.02 (inactive),-4% (inactive),-8.55% (inactive)
CCCC(=O)Nc1ncnc2c1ncn2[C@@H]1O[C@@H]2COP(=O)(O)O[C@H]2[C@H]1OC(=O)CCC,97.7% (inactive),130% (inactive),97.9% (inactive),96.3% (inactive),94.7% (inactive),61,131% (inactive),4.52% (inactive),96.8% (inactive),3% (inactive),-6.04% (inactive),-3.95% (inactive),1.56% (inactive),98.3% (inactive),-0.06 (inactive),7% (inactive),5.73% (inactive)
CCOc1ccc(C(=O)NCC2(c3ccccc3)CCOCC2)cc1,99.8% (inactive),97.7% (inactive),108% (inactive),105% (inactive),108% (inactive),63.3,172% (inactive),-13.2% (inactive),95.9% (inactive),-4% (inactive),-2.34% (inactive),-4.75% (inactive),-1% (inactive),107% (inactive),-0.11 (inactive),11% (inactive),10.1% (inactive)
COC(=O)c1ccc(C(=O)OC)c(NC(=O)C(C)C)c1,97.8% (inactive),102% (inactive),102% (inactive),138% (inactive),112% (inactive),63.1,204% (inactive),-72.7% (inactive),100% (inactive),0% (inactive),-13.3% (inactive),-9.41% (inactive),0.33% (inactive),97.1% (inactive),0 (inactive),-3% (inactive),0.92% (inactive)
COc1ccc(CNC(=O)C2CCCN2C)cc1OC (stereo not drawn),98.8% (inactive),99.7% (inactive),101% (inactive),92.6% (inactive),96.7% (inactive),62,141% (inactive),1.59% (inactive),87.7% (inactive),-2% (inactive),7.42% (inactive),-3.62% (inactive),-0.65% (inactive),104% (inactive),-0.29 (inactive),-5% (inactive),-7.5% (inactive)
Cc1cc(O)c(C(=O)Cc2csc(C)n2)c(O)c1,102% (inactive),109% (inactive),98.2% (inactive),112% (inactive),96.1% (inactive),56.7,15.7% (inactive),1.12% (inactive),104% (inactive),5% (inactive),2.72% (inactive),6.62% (inactive),-0.65% (inactive),99.5% (inactive),0.46 (active),2% (inactive),6.49% (inactive)
